Screening results (PubChem)
This is a sample that favours compounds with a hit; in the whole collection about 2.3% have one here.
beta cell repl = MIN6 beta-cell proliferation induction; proliferation, % at 10 µM; MIN6 cells proliferation, ATPlite luminescence, 48 h; cells starved in 0.2% serum; 100% = growth in 10% serum; actives 0.29% (n = 330,000); AID 2380;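 active = compounds whose signal lies at least 3.5 SD above the mean of all wells on their plate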;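 note: 0% = DMSO-treated cells in low-serum medium and 100% = 10% serum control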
Cardio protect = modulators protecting cardiomyocytes from myocardial damage; H9c2 cardiomyocytes, H2O2 injury protection, ATPLite, 2 h; protection from H2O2 cell death, % at 20 µM; actives 0.63% (n = 360,000);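 active = compounds giving at least 50% protection of heart cells from peroxide-induced death in the single-dose screen, raw or plate-pattern-corrected value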;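 note: 0% = DMSO wells with peroxide and 100% = DMSO wells without peroxide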
Calpain2 inh = calpain II (pig) inhibition. purified calpain II, fluorogenic peptide substrate, 30 min. inhibition, % at 16 µM. actives 0.37% (n = 220,000). AID 1236;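 active = inhibition above about 50%, limit read from the data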
FAS TE block = FAS thioesterase (human) inhibition; P49327; recombinant FAS-TE, OMFH fluorogenic substrate, fluorescence endpoint; inhibition, % at 15 µM; actives 0.67% (n = 360,000);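 active = compounds whose normalised, plate-corrected inhibition of enzyme fluorescence in the single-dose primary screen is 50% or more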;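 note: 0% = DMSO with enzyme and 100% = substrate without enzyme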
TAG inh = triacylglycerol accumulation inhibition; H9c2 cells, Nile Red lipid (TAG) fluorescence; cells loaded with 200 µM oleic acid; inhibition, % at 12.5 µM; actives 0.66% (n = 230,000); AID 651582;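 active = pattern-corrected inhibition of lipid staining of at least 50% with the nuclear-stain viability signal not falling by more than 50%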;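 note: 0% = DMSO wells and 100% = triacsin C control wells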
aDG glyco up = alpha-DG glycosylation activation; Pro5-aDG cells, alpha-DG glycosylation AlphaScreen (IIH6); 0% Pro5, 100% B10-LARGE cell signal; activation, % at 10 µM; actives 0.22% (n = 360,000); AID 624168;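 active = activation of at least 8% versus controls, or a plate z-score of at least 8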;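 note: Pro5 are CHO cells carrying HIG-tagged alpha-DG that lacks glycosylation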
Numbers without * were called inactive; i = inactive; · = no result given; ! = repeats disagree.

SMILES	beta cell repl	Cardio protect	Calpain2 inh	FAS TE block	TAG inh	aDG glyco up
CC(=O)N(C)c1ccc(NC(=O)Nc2ccc(C)cc2)cc1	2	7	51*	-8	15	0
COc1ccc2[nH]c(=O)c(CN(CC3CCCO3)S(=O)(=O)c3ccccc3F)cc2c1 (centres undefined)	-3	53*	·	-4	·	0
C/C=C1\NC(=O)[C@H](CC(N)=O)N(C)C(=O)C([C@@H](C)O)NC(=O)C(CCCc2ccc(OC)cc2)NC(=O)[C@H](C(C)C)NC(=O)/C(=C\C)NC(=O)[C@H](O)[C@@H](C[C@@H](O)CCCCCCC)NC(=O)[C@H](C)NC(=O)CN(C)C(=O)[C@H](CCC(N)=O)NC1=O (some centres undefined)	·	1	·	8	10	0
O=c1[nH]nc(CNc2ccc(O)cc2)c2ccccc12	-3	87*	-9	0	11	1
C=CCNc1nc(N)c(C(=C(C#N)C#N)c2ccc(Br)cc2)s1	-5	56*	-456	48	·	0
O=C(Cn1cnc([N+](=O)[O-])n1)N/N=C/c1ccccc1O	-6	64*	9	18	18	1
CCN(CC)C(=O)CNC(=O)c1nn(-c2ccc(OC)c(Cl)c2)c(=O)c2ccccc12	2	3	·	4	·	0
CCN1CCN(C(=O)CCc2nc3ccccc3c(=O)[nH]2)CC1	-2	50	-6	-14	1	0
c1cnc2c(OCc3nc4ccccc4[nH]3)cccc2c1	1	13	56*	-7	·	0
CC(=O)c1cccc(NC(=O)c2cccc3c(-c4cnn(C)c4)coc23)c1	·	47	·	-2	10	0
COC(=O)C1=C(C(=O)OC)[C@@H]2N(C)c3ccccc3[C@@]23C[C@@H](CO)N(C(=O)NCCBr)C3=N1	-5	-12	-54	52*	-11	0
CCn1c(O)c(/C=N/N=C2CCCCC2)c2cc(C3=NNC(=O)CC3)ccc21	0	54*	-71	0	7	0
CC1(C(=O)Nc2ccc3c(c2)OCCO3)CN(S(C)(=O)=O)CC(=O)N1CC(F)(F)F (centres undefined)	·	·	·	·	·	0
Cn1c(=O)oc2cc(S(=O)(=O)N3CCN(c4ccccc4F)CC3)ccc21	-2	-10	·	-17	·	1
O=C(Nc1nnc(-c2cccs2)o1)c1cccc(F)c1	-4	14	·	1	2	0
N#Cc1cc([N+](=O)[O-])ccc1NC(=O)COC(=O)C12CC3CC(CC(C3)C1)C2	-6	·	54*	·	·	·
Cc1ccc2[nH]c(=O)c(CN(Cc3ccco3)S(=O)(=O)c3c(C)ccc4nsnc34)cc2c1	1	50*	-227	8	·	0
O=C(NCc1ccc(F)c(F)c1)c1cccc2c(-c3cccnc3)coc12	·	-4	·	9	1	1
CCOC(=O)N1CCC(Nc2ccc(N3C(=O)C4CCCCC4C3=O)cc2[N+](=O)[O-])CC1 (centres undefined)	0	-1	98*	-4	-5	0
COc1cc(OC)cc(C(=O)Nc2ccc(-c3nc4ccccc4o3)cc2)c1	-3	120*	-126	20	20	0
CC(C)c1ccccc1NC(=S)NN(Cc1ccccc1)c1ccccc1	-6	-3	50*	11	-3	0
COc1ccc([C@H]2C[C@@H](O)[C@H](n3cc(C4CC4)nn3)CN2Cc2cccs2)cc1	·	6	·	-3	-18	0
O=C(Oc1ccc(Br)cc1C(=S)N1CCCCC1)c1cc([N+](=O)[O-])cc([N+](=O)[O-])c1	-2	13	9	53*	·	0
Cc1ccc(-n2c(Cl)c(Cl)nc(Cl)c2=O)cc1	·	-32	-14	78*	·	0
COCCNC(=O)c1cc(-c2ccccc2)sc1N	·	·	·	·	·	0
SMILES	beta cell repl	Cardio protect	Calpain2 inh	FAS TE block	TAG inh	aDG glyco up
O=C(COC(=O)c1ccccc1O)NCc1ccccc1Cl	2	-2	·	0	-7	2
O=C(N/N=C/c1cc([N+](=O)[O-])ccc1O)C1CCCCC1	7	52*	9	32	15	0
O=S(=O)(c1ccc(Cl)cc1)c1cnc(-c2cccnc2)nc1-c1ccccc1	-2	-6	-13	-3	3	0
Cc1cc(=O)n2[nH]c(-c3ccccc3)cc2n1	0	8	-154	-7	-6	0
COc1ccc(-c2csc(NC(=O)CCn3cnc4ccccc4c3=O)n2)cc1OC	0	58*	-13	1	·	0
COc1ccc(N2CCN(C(=O)c3ccc(Cn4nc(C)c([N+](=O)[O-])c4C)o3)CC2)cc1	-4	-4	·	23	13	0
COc1cc(C2C(C#N)=C(N)Oc3cc(O)ccc32)cc(OC)c1OC (centres undefined)	0	14	27	-8	·	0
O=c1c(O)c(-c2ccc(O)c(O)c2)oc2cc(O)cc(O)c12	-5	95*	·	22	0	0
Oc1c(C(c2cccs2)N2CCN(c3ccccc3)CC2)ccc2cccnc12 (centres undefined)	-5	·	5	·	·	·
CC(=O)O[C@H]1C(=O)[C@@]2(C)[C@H]([C@H](OC(=O)c3ccccc3)[C@]3(O)C[C@H](OC(=O)[C@H](O)[C@@H](NC(=O)c4ccccc4)c4ccccc4)C(C)=C1C3(C)C)[C@]1(OC(C)=O)CO[C@@H]1C[C@@H]2O	-7	-2	·	5	56*	0
CCOC(=O)C1CCCN(S(=O)(=O)c2ccc(S(=O)(=O)N(CC)CC)cc2)C1 (centres undefined)	-6	-24	14	13	-33	7.4*
N#C/C(=C\c1ccc(O)c(O)c1)C(=O)NCCCc1ccccc1	-4	89*	14	2	8	0
CCOC(=O)Cc1csc(NC(=O)NC2(C(F)(F)F)Oc3cc(Cl)c(Cl)cc3O2)n1	-1	57*	-22	11	-37	0
Cc1ccc2nc(NCc3ccccc3)[nH]c2c1	·	-18	-12	-9	60*	0
CCN(CC)C(=O)C1CCCN(c2ccc([N+](=O)[O-])cc2/C=N/NC(=O)c2ccc([N+](=O)[O-])cc2)C1 (centres undefined)	1	16	-95	44	2	0
CCC/C=C/c1ccc(CN2C(C(C)C)C(=O)N(Cc3cn(CC4CCCCC4)nn3)CCS2(=O)=O)cc1 (centres undefined)	·	-14	·	20	1	0
O=C(Nc1nnc(-c2ccccc2F)s1)C1CCN(S(=O)(=O)c2ccc(Cl)cc2)CC1	0	-3	18	-2	·	0
Cc1ccc(C)c(Nc2nc3c(S(=O)(=O)c4ccccc4)nnn3c3ccccc23)c1	-1	-6	-404	5	·	0
Cc1ccc(C)c(/C=C/C(=O)c2ccccc(=O)c2O)c1	·	39	-8	3	·	0
Fc1cccc(NC(=S)NCCc2ccccc2)c1	-6	-16	-1	2	·	1
Cc1nc2ccc(N)cc2c(=O)n1Cc1ccc(Cl)cc1	0	8	-463	-11	-106	0
CC(C)Cn1c(-c2csc3c2CCCC3)n[nH]c1=S	2	-9	50*	1	·	0
Cc1[nH]n(-c2ccc(C(=O)O)cc2)c(=O)c1CCO	·	-3	58*	-5	·	0
